Source: the supplement of paper PMC9694430
“And” between values parts separate entries of the source, which are not always exact repeats. Equal entries are not always repeated. Structures can show the parent of a compound that is named as a salt.

Each compound was assayed on LOC_OS02G54510-cb004 (assay: thermal shift delta Tm vs DMSO control; higher = stronger stabilization (binding)). Settings: 12.5 µM; protein concentration 2 µM.
In short: (§1)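 Purified, E. coli-expressed rice kinase domain constructs were tested by differential scanning fluorimetry in 96-well plates: 19.5 μl of 2 μM kinase in 100 mM potassium phosphate pH 7.5, 150 mM NaCl, 10% glycerol, 5 × SYPRO Orange, plus compound in DMSO. Fluorescence was read from 25°C to 95°C at 0.05°C/s. Melting temperatures came from Boltzmann fits, and the shift is the triplicate mean relative to protein with DMSO alone.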

Structure (SMILES)	thermal shift delta Tm
COc1cc(Nc2ncc(F)c(Nc3ccc4c(n3)NC(=O)C(C)(C)O4)n2)cc(OC)c1OC	4.62 °C
Cc1ccc(-n2nc(C(C)(C)C)cc2NC(=O)Nc2ccc(OCCN3CCOCC3)c3ccccc23)cc1 [Doramapimod (BIRB 796)]	0.33 °C
CC#CC(=O)N1CC[C@@H](n2c(=O)n(-c3ccc(Oc4ccccc4)cc3)c3c(N)ncnc32)C1 [ONO-4059 (GS-4059) hydrochloride]	0.65 °C
O=C(NC[C@H](O)CO)c1ccncc1Nc1ccc(I)cc1F	0.09 °C
CO[C@H]1C[C@@H]2CC[C@@H](C)[C@@](O)(O2)C(=O)C(=O)N2CCCC[C@H]2C(=O)O[C@H]([C@H](C)C[C@@H]2CC[C@@H](O)[C@H](OC)C2)CC(=O)[C@H](C)/C=C(\C)[C@@H](O)[C@@H](OC)C(=O)[C@H](C)C[C@H](C)/C=C/C=C/C=C/1C [Rapamycin (Sirolimus)]	0 °C
COc1c(C)c(C(=O)c2ccc(N)c(C(=O)O)c2)n2ccccc12	0.3 °C
CC(C)CC(=O)Nc1n[nH]c2c1CN(C(=O)C1CCN(C)CC1)C2(C)C	0.36 °C
COc1cc2ncnc(Nc3ccc(O)c(Br)c3)c2cc1OC	0.71 °C
CCN(CC)CCCC(C)Nc1nc(C)cc(Nc2ccc3nc(C)cc(N)c3c2)n1 (centres undefined)	0.18 °C
Cc1cc(NC(=O)c2cccc(NC(=O)/C=C/CN(C)C)c2)ccc1Nc1nccc(-c2cccnc2)n1	0.3 °C
COc1cc2ncnc(Nc3cccc(Cl)c3F)c2cc1OC(=O)N1CCN(C)C[C@H]1C	0.53 °C
Cc1ccc(C(=O)Nc2ccc(Oc3cc4cnn(C)c4cc3-c3cn[nH]c3)c(F)c2)c(=O)n1-c1ccc(F)cc1	0.17 °C
CC#CC(=O)N1CCC[C@H]1c1nc(-c2ccc(C(=O)Nc3ccccn3)cc2)c2c(N)nccn12 [Acalabrutinib (ACP-196)]	0.55 °C
Nc1ncccc1-c1nc2ccc(-c3ccccc3)nc2n1-c1ccc(C2(N)CCC2)cc1 [Miransertib (ARQ 092) HCl]	-0.18 °C
Cc1cc(C(C)Nc2ccccc2)c2nc(N3CCOCC3)cc(=O)n2c1 (centres undefined)	0.09 °C
COc1cc2nccc(Oc3ccc(NC(=O)C4(C(=O)Nc5ccc(F)cc5)CC4)cc3)c2cc1OC [Cabozantinib malate (XL184)]	0.27 °C
COC(=O)N[C@@H](C)CNc1nccc(-c2cn(C(C)C)nc2-c2cc(Cl)cc(NS(C)(=O)=O)c2F)n1 [Encorafenib (LGX818)]	-0.06 °C
COc1ccc(C(=O)Nc2sc3c(c2C(N)=O)CCCC3)cc1OC	0.13 °C
CN1C(=O)[C@@H](NC(=O)c2n[nH]c(Cc3ccccc3)n2)COc2ccccc21	-0.02 °C

Structure (SMILES)	thermal shift delta Tm
Nc1nccc(Oc2ccc(NC(=O)c3c[nH]cc(-c4ccc(F)cc4)c3=O)cc2F)c1Cl	0.77 °C
COc1cc2c(c(OC)c1OC)-c1c(cc3c(c1OC)OCO3)CC(C)C(C)C2 (centres undefined) [Schisandrin B (Sch B)]	-0.01 °C
COC(=O)c1ccc2c(c1)NC(=O)/C2=C(\Nc1ccc(N(C)C(=O)CN2CCN(C)CC2)cc1)c1ccccc1 [Nintedanib (BIBF 1120)]	0.74 °C
O=C(Nc1ccccc1C(=O)NC1CCCCNC1=O)c1cc2ccccc2s1 (centres undefined)	0.07 °C
Cc1cc(C)c(/C=C2\C(=O)Nc3ccccc32)[nH]1 [Semaxanib (SU5416)]	0.58 °C
N#Cc1cccc(-c2c[nH]c3ncnc(N4CCOCC4)c23)c1	0.44 °C
Cc1ccc2nc(NCCN)c3ncc(C)n3c2c1	0.24 °C
C[C@@H]1CCN(C(=O)CC#N)C[C@@H]1N(C)c1ncnc2[nH]ccc12	0.3 °C and 0.25 °C
Cc1nc(NC(=O)N2CCC[C@H]2C(N)=O)sc1-c1ccnc(C(C)(C)C(F)(F)F)c1 [Alpelisib (BYL719)]	0.02 °C
CNc1nc(Nc2cn(C(C)(C)C#N)nc2C)ncc1C(F)(F)F	0.1 °C
O=C(Nc1c[nH]nc1-c1nc2ccc(CN3CCOCC3)cc2[nH]1)NC1CC1	2.96 °C
N#Cc1ccc(-c2c(-c3ncn[nH]3)sc(N3CCOCC3)c2C#N)c(F)c1	0.27 °C
Oc1cccc(-c2nc(N3CCOCC3)c3oc4ncccc4c3n2)c1	-0.06 °C
CN(C)C/C=C/C(=O)Nc1ccc(C(=O)Nc2cccc(Nc3ncc(Cl)c(-c4c[nH]c5ccccc45)n3)c2)cc1	2.87 °C
CCNC(=O)Nc1ccc(-c2nc(N3CCOC[C@@H]3C)c3c(n2)C(C)(C)S(=O)(=O)C3)cc1	0.08 °C
CNC(=O)c1cc(Oc2ccc3nc(N[C@@H]4CCCC[C@H]4O)sc3c2)ccn1	-0.11 °C
CN(C)CCOc1ccc(-c2nc(-c3ccncc3)c(-c3ccc4c(c3)CC/C4=N\O)[nH]2)cc1	0.08 °C
Cc1ccc(NC(=O)c2cccc(N(C)C)c2)cc1NC(=O)c1ccc(O)cc1	0.45 °C

These compounds were tested on LOC_OS03G04050-cb001 in the same assay as above. Settings: 12.5 µM; protein concentration 2 µM.
In short: as §1

Structure (SMILES)	thermal shift delta Tm
COc1cc(Nc2ncc(F)c(Nc3ccc4c(n3)NC(=O)C(C)(C)O4)n2)cc(OC)c1OC	0.45 °C
Cc1ccc(-n2nc(C(C)(C)C)cc2NC(=O)Nc2ccc(OCCN3CCOCC3)c3ccccc23)cc1 [Doramapimod (BIRB 796)]	0.33 °C
CC#CC(=O)N1CC[C@@H](n2c(=O)n(-c3ccc(Oc4ccccc4)cc3)c3c(N)ncnc32)C1 [ONO-4059 (GS-4059) hydrochloride]	0.51 °C
O=C(NC[C@H](O)CO)c1ccncc1Nc1ccc(I)cc1F	0.21 °C
CO[C@H]1C[C@@H]2CC[C@@H](C)[C@@](O)(O2)C(=O)C(=O)N2CCCC[C@H]2C(=O)O[C@H]([C@H](C)C[C@@H]2CC[C@@H](O)[C@H](OC)C2)CC(=O)[C@H](C)/C=C(\C)[C@@H](O)[C@@H](OC)C(=O)[C@H](C)C[C@H](C)/C=C/C=C/C=C/1C [Rapamycin (Sirolimus)]	0.5 °C
COc1c(C)c(C(=O)c2ccc(N)c(C(=O)O)c2)n2ccccc12	0.46 °C
CC(C)CC(=O)Nc1n[nH]c2c1CN(C(=O)C1CCN(C)CC1)C2(C)C	0.36 °C
COc1cc2ncnc(Nc3ccc(O)c(Br)c3)c2cc1OC	0.44 °C
CCN(CC)CCCC(C)Nc1nc(C)cc(Nc2ccc3nc(C)cc(N)c3c2)n1 (centres undefined)	0.55 °C
Cc1cc(NC(=O)c2cccc(NC(=O)/C=C/CN(C)C)c2)ccc1Nc1nccc(-c2cccnc2)n1	1.05 °C
COc1cc2ncnc(Nc3cccc(Cl)c3F)c2cc1OC(=O)N1CCN(C)C[C@H]1C	0.43 °C
Cc1ccc(C(=O)Nc2ccc(Oc3cc4cnn(C)c4cc3-c3cn[nH]c3)c(F)c2)c(=O)n1-c1ccc(F)cc1	1.07 °C
CC#CC(=O)N1CCC[C@H]1c1nc(-c2ccc(C(=O)Nc3ccccn3)cc2)c2c(N)nccn12 [Acalabrutinib (ACP-196)]	0.39 °C
Nc1ncccc1-c1nc2ccc(-c3ccccc3)nc2n1-c1ccc(C2(N)CCC2)cc1 [Miransertib (ARQ 092) HCl]	0.2 °C
Cc1cc(C(C)Nc2ccccc2)c2nc(N3CCOCC3)cc(=O)n2c1 (centres undefined)	0.44 °C
COc1cc2nccc(Oc3ccc(NC(=O)C4(C(=O)Nc5ccc(F)cc5)CC4)cc3)c2cc1OC [Cabozantinib malate (XL184)]	0.7 °C
COC(=O)N[C@@H](C)CNc1nccc(-c2cn(C(C)C)nc2-c2cc(Cl)cc(NS(C)(=O)=O)c2F)n1 [Encorafenib (LGX818)]	0.22 °C
COc1ccc(C(=O)Nc2sc3c(c2C(N)=O)CCCC3)cc1OC	0.38 °C
CN1C(=O)[C@@H](NC(=O)c2n[nH]c(Cc3ccccc3)n2)COc2ccccc21	0.45 °C

Structure (SMILES)	thermal shift delta Tm
Nc1nccc(Oc2ccc(NC(=O)c3c[nH]cc(-c4ccc(F)cc4)c3=O)cc2F)c1Cl	0.58 °C
COc1cc2c(c(OC)c1OC)-c1c(cc3c(c1OC)OCO3)CC(C)C(C)C2 (centres undefined) [Schisandrin B (Sch B)]	0.81 °C
COC(=O)c1ccc2c(c1)NC(=O)/C2=C(\Nc1ccc(N(C)C(=O)CN2CCN(C)CC2)cc1)c1ccccc1 [Nintedanib (BIBF 1120)]	0.2 °C
O=C(Nc1ccccc1C(=O)NC1CCCCNC1=O)c1cc2ccccc2s1 (centres undefined)	0.19 °C
Cc1cc(C)c(/C=C2\C(=O)Nc3ccccc32)[nH]1 [Semaxanib (SU5416)]	0.69 °C
N#Cc1cccc(-c2c[nH]c3ncnc(N4CCOCC4)c23)c1	0.26 °C
Cc1ccc2nc(NCCN)c3ncc(C)n3c2c1	0.59 °C
C[C@@H]1CCN(C(=O)CC#N)C[C@@H]1N(C)c1ncnc2[nH]ccc12	0.21 °C and 0.74 °C
Cc1nc(NC(=O)N2CCC[C@H]2C(N)=O)sc1-c1ccnc(C(C)(C)C(F)(F)F)c1 [Alpelisib (BYL719)]	0.28 °C
CNc1nc(Nc2cn(C(C)(C)C#N)nc2C)ncc1C(F)(F)F	0.32 °C
O=C(Nc1c[nH]nc1-c1nc2ccc(CN3CCOCC3)cc2[nH]1)NC1CC1	1.22 °C
N#Cc1ccc(-c2c(-c3ncn[nH]3)sc(N3CCOCC3)c2C#N)c(F)c1	0.35 °C
Oc1cccc(-c2nc(N3CCOCC3)c3oc4ncccc4c3n2)c1	0.32 °C
CN(C)C/C=C/C(=O)Nc1ccc(C(=O)Nc2cccc(Nc3ncc(Cl)c(-c4c[nH]c5ccccc45)n3)c2)cc1	0.82 °C
CCNC(=O)Nc1ccc(-c2nc(N3CCOC[C@@H]3C)c3c(n2)C(C)(C)S(=O)(=O)C3)cc1	0.36 °C
CNC(=O)c1cc(Oc2ccc3nc(N[C@@H]4CCCC[C@H]4O)sc3c2)ccn1	0.37 °C
CN(C)CCOc1ccc(-c2nc(-c3ccncc3)c(-c3ccc4c(c3)CC/C4=N\O)[nH]2)cc1	0.13 °C
Cc1ccc(NC(=O)c2cccc(N(C)C)c2)cc1NC(=O)c1ccc(O)cc1	0.56 °C
